About 10,000 (3%) of roughly 330,000 compounds were called active. The list comes from a sample in which actives are over-represented; it also holds similar structures and randomly drawn compounds. Values without a mark were called inactive.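 How the source made its calls: active means inhibition of at least 50% at 8 µM in the primary screen; inactive means the rest.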
target: Protein Mdm4 (Homo sapiens) + E3 ubiquitin-protein ligase Mdm2 (Homo sapiens) (UniProt O15151+Q00987); experiment: inhibitors of human Mdm2-MdmX association, primary screen, cell-based, luminescence, split luciferase, SaOS-2, uHTS (AID 485346); settings: SaOS-2 split-luciferase Mdm2/MdmX complementation, at 8 µM, active compounds read high
Sequence (O15151 whole entry, looked up): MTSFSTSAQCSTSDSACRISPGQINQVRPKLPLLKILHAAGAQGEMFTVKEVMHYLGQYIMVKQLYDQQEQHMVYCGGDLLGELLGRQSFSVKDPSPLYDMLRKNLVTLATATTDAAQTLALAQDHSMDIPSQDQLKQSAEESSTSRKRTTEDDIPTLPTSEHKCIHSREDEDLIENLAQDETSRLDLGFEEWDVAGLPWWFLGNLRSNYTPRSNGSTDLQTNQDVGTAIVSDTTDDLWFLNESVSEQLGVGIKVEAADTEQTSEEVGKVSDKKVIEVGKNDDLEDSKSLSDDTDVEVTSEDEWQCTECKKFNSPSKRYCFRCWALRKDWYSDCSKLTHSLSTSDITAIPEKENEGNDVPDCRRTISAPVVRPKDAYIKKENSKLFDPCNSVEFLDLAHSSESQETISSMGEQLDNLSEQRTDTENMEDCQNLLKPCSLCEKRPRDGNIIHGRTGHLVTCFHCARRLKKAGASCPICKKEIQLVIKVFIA
Sequence (Q00987 whole entry, looked up): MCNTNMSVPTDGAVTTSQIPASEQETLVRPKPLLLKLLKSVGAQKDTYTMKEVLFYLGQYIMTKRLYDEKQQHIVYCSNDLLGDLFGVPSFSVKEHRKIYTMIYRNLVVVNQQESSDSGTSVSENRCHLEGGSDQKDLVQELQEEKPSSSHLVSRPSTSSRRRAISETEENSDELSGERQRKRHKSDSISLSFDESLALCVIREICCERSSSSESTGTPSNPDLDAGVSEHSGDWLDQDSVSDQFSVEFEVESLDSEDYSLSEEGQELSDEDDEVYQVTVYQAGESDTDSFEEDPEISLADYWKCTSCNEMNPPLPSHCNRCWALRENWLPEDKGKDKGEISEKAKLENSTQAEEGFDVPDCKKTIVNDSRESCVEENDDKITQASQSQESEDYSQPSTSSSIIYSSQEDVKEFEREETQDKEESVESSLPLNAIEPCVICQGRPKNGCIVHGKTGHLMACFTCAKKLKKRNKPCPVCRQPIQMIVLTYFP

| SMILES | inhibition |
| --- | --- |
| COc1cccc(CNc2nc(C(F)(F)F)nc3ccccc23)c1 | 31.6% |
| COC(=O)c1ccccc1NC(=O)C1(S(=O)(=O)c2ccc(Cl)cc2)CC1 | -0.27% |
| Cc1ccc2c(N)c(C(=O)c3ccccc3)sc2n1 | 20.5% |
| O=C(C1CCN(C2CCN(Cc3ccc4cc(F)ccc4n3)CC2)CC1)N1CCCC1 | 6.09% |
| O=C(O)CCCN1C(=O)c2ccccc2Sc2ncccc21 | -8.61% |
| CCCCC1(C(=O)OCC)NC(c2ccc(O)cc2)C2C(=O)N(c3ccccc3)C(=O)C21 (configuration not stated) | 4.63% |
| Cc1noc(C)c1C(=O)OCC(=O)N1CCN(S(=O)(=O)c2ccc3ccccc3c2)CC1 | -6.59% |
| CCOC(=O)N1CCN(Cc2nc3ccc([N+](=O)[O-])cc3c(=O)n2-c2cccc(OC)c2)CC1 | 16.7% |
| COc1ccccc1CC(=O)Nc1ccc([N+](=O)[O-])cc1OC | 19.7% |
| CCC(C)c1ccccc1NC(=O)CN(C)CC(=O)Nc1ccccc1SC (configuration not stated) | 9.56% |
| CCOC(=O)Cn1c(-c2cccnc2Cl)nc2ccccc21 | -0.413% |
| CNC(=O)c1ccsc1NC(=O)c1ccc(S(=O)(=O)N2CCc3ccccc32)cc1 | 38% |
| O=C1NC2(CCCCC2)N=C1c1ccccc1 | 4.91% |
| COc1ccc(Cc2nnc(N/N=C/c3ccccc3O)[nH]c2=O)cc1OC | 66.5% (active) |
| CC1CCCC(NC(=O)c2cc(-c3ccncc3)nc3ccccc23)C1C (configuration not stated) | -4.9% |
| COc1ccc(-c2nc3c(s2)CCc2onc(-c4ccc(OC)cc4)c2-3)cc1 | 1.93% |
| O=C(OCC(=O)N1CCCCCC1)c1ccc(Cl)nc1 | 0.359% |
| CC12CCC(C(=O)N(NC(=O)c3ccccc3O)C1=O)C2(C)C (configuration not stated) | 61.1% (active) |
| CCc1ccc(C(=O)N2CCN(S(=O)(=O)c3sc(C(=O)O)c(C)c3C(=O)O)CC2)cc1 | -9.23% |
| O=C(/C=C/c1cccc([N+](=O)[O-])c1)OCC(=O)N1CCOCC1 | 9.38% |
| COc1ccc(CCNC(=O)CSc2nc(C)nc3c2oc2ccccc23)cc1OC | -0.689% |
| CN(CCC#N)c1ncnc2scc(-c3ccccc3)c12 | 21.2% |
| Cc1ccc(C)c(N2CCN(C(=O)CCCCn3c(=O)[nH]c4ccccc4c3=O)CC2)c1 | 8.89% |

| SMILES | inhibition |
| --- | --- |
| Cc1ccnc(SCC(=O)Nc2cccc(S(=O)(=O)N3CCOCC3)c2)n1 | 15.8% |
| COc1ccc(C(C[N+](=O)[O-])n2nc(C)cc2C)cc1 (configuration not stated) | 69.3% (active) |
| CC(C)c1ccc(Cc2nnc(NCCCO)[nH]c2=O)cc1 | -3.05% |
| Cc1cc(C)n2nc(C(=O)OCC(=O)N(CCC#N)c3ccc(F)cc3)nc2n1 | 11.4% |
| Cc1nn(Cc2ccc(Cl)cc2)c(Cl)c1/C=N/NC(=O)c1cccnc1 | -2.65% |
| CC(C)=CC(=O)Nc1nnc(-c2ccc(F)cc2)s1 | 80% (active) |
| COc1ccccc1NC(=O)CCC(=O)OC(C)C(=O)c1ccccc1 (configuration not stated) | -23.8% |
| COc1ccc(C(=O)OCC(=O)NCC2CCCO2)cc1[N+](=O)[O-] (configuration not stated) | -2.37% |
| COc1ccc(S(=O)(=O)N2CCOCC2)cc1NC(=O)c1ccc(OCC(C)C)c(OC)c1 | 38.4% |
| Cc1ccc2nc(NC(=O)C3CSC4(C)CCC(=O)N34)sc2c1 (configuration not stated) | 11.9% |
| Cc1ccc(-c2nc3ccccc3[nH]2)cc1NC(=O)c1sc2ccccc2c1Cl | 99.3% (active) |
| O=C(C1=C[C@H](c2coc3ccccc3c2=O)C[C@H](OCc2ccc(CO)cc2)O1)N1CCN(Cc2ccccc2)CC1 | 8.82% |
| Cc1c(CC(=O)NCCCCCC(=O)O)c(=O)oc2cc3occ(-c4ccccc4)c3cc12 | 7.02% |
| OC(CNCC1CCCO1)Cn1c2ccc(Br)cc2c2cc(Br)ccc21 (configuration not stated) | 101% (active) |
| COc1ccc(C(=O)OCC(=O)c2cc(C)n(CC3CCCO3)c2C)cc1[N+](=O)[O-] (configuration not stated) | 2.69% |
| CC(=O)NC1CCN(CC(=O)Nc2nccs2)CC1 | 10.5% |
| N#Cc1ncc(C(F)(F)F)cc1Oc1cccnc1 | -4.54% |
| O=C(NCCCn1ccnc1)C(=O)NCC1OCCN1S(=O)(=O)c1cc(F)ccc1F (configuration not stated) | -11.2% |
| COc1ccc(S(=O)(=O)N2CCOCC2)cc1NC(=O)Cc1coc2cc(C)ccc12 | 3.68% |
| CCN(C(=O)COC(=O)c1c(NC(C)=O)sc(C)c1C)C1CCS(=O)(=O)C1 (configuration not stated) | 13.7% |
| COc1ccc(CC(=O)NCc2nnc(SCC(=O)Nc3ncc(C)s3)n2C)cc1 | 6.63% |
| CCS(=O)(=O)NCCc1ccc(OC)c(OC)c1 | 18.8% |
| O=c1[nH]c(/C=C\c2cccc(C(F)(F)F)c2)nc(O)c1[N+](=O)[O-] | -7.22% |

| SMILES | inhibition |
| --- | --- |
| Cc1cccc(NC(=O)c2ccc(S(=O)(=O)N(C)CC3CCCO3)cc2)c1C (configuration not stated) | 17.9% |
| CCCCn1c(N)c(N(CCC(C)C)C(=O)COC(=O)c2ccc(CC)cc2)c(=O)[nH]c1=O | 5.72% |
| COc1ccccc1N1CCN(C(=O)c2c(-c3c(Cl)cccc3Cl)noc2C)CC1 | 15.5% |
| N#Cc1ccc(C(=O)Nc2cccc3cccnc23)c(F)c1 | 56.2% (active) |
| CCOC(=O)C1=C(c2ccccc2)NC(=O)NC1c1cc(OCC)c(O)c([N+](=O)[O-])c1 (configuration not stated) | -2.5% |
| Cc1ccc(N(Cc2cc(=O)[nH]c3ccccc23)C(=O)CCl)cc1 | 100% (active) |
| COc1ccc2[nH]c(=O)c(CN(Cc3cccnc3)S(=O)(=O)c3ccccc3F)cc2c1 | 63.9% (active) |
| COc1ccc(/C=C/C(=O)Nc2ccc(C)cc2)cc1S(=O)(=O)N1CCOCC1 | 18.3% |
| COc1ccc(C(C(=O)NC2CCCCC2)N(C(=O)c2snc(C(N)=O)c2N)c2ccccc2OC)cc1 (configuration not stated) | 23.2% |
| CCCCC(=O)Nc1ccc(C(=O)Nc2cc(C(F)(F)F)ccc2Cl)cc1 | 21.2% |
| COCCNC(=O)C(OC(=O)c1cccs1)c1ccc(F)cc1 (configuration not stated) | 4.05% |
| Cc1ccccc1OCCOc1ccc([N+](=O)[O-])cc1/C=N/n1cnnc1 | 58.7% (active) |
| Cc1nnc(NC(=O)C(c2ccccc2)c2ccccc2)s1 | 7.45% |
| Cc1cccc(NC(=O)C2CCN(S(=O)(=O)c3cccc4cccnc34)CC2)c1 | 14% |
| CC(=O)c1cc(CN2CCC(C(=O)Nc3cccc(-c4cscn4)c3)CC2)cs1 | 19.1% |
| O=C(CN1C(=O)CSC1=O)N1CCCC(Nc2ccc(F)cc2)C1 (configuration not stated) | 5.11% |
| CCOCCn1c(-c2ccccc2)nc2ccccc21 | 21.2% |
| COc1ccc(-c2c(C)cc3oc(=O)cc(-c4ccccc4)c3c2C)cc1C=O | 27.5% |
| COc1cccc(NC(=O)CCc2nnc3ccc(N4CCC(C)CC4)nn23)c1 | 6.23% |
| Oc1c(CN2CCN(c3ccc(F)cc3)CC2)cc(Cl)c2cccnc12 | 65% (active) |
| O=C1OCCN1C(=O)[C@H]1[C@H](c2ccc(Cl)cc2)C(c2cccc(Cl)c2)=NN1c1ccc(Br)cc1 | 43% |
| C/C(=N\NC(=O)c1ccc(C)cc1)C1C(=O)c2ccccc2C1=O | 1.09% |
| CNC[C@@H]1Oc2c(NS(C)(=O)=O)cccc2C(=O)N([C@@H](C)CO)C[C@H]1C | -13.4% |

| SMILES | inhibition |
| --- | --- |
| O=C(Oc1ccc(Br)cc1)c1cccnc1 | -5.87% |
| COc1ccc(CN(C)C(=O)c2cc(-c3ccc(C)cc3C)nc3ccccc23)c(OC)c1OC | 68.6% (active) |
| CCCn1c(N)c(C(=O)CSc2nnc3n2CCCCC3)c(=O)[nH]c1=O | 2.64% |
| CC(=O)Nc1ccc(S(=O)(=O)NCC(=O)OCc2cc(=O)oc3ccc4ccccc4c23)cc1 | -8.78% |
| NS(=O)(=O)c1ccc(N2C(=O)C3C4CC(C(Br)C4Br)C3C2=O)cc1 (configuration not stated) | -13.2% |
| COc1ccccc1NC(=O)CN(c1ccccc1OC)S(=O)(=O)c1ccccc1 | -19.5% |
| CCCCn1c(N)c(N(CCOC)C(=O)CSCC(=O)Nc2cccc(C)c2)c(=O)[nH]c1=O | -8.54% |
| COc1cccc(CNC(=O)c2n[nH]c3ccccc23)c1 | -9.68% |
| O=C(/C=C/c1ccc([N+](=O)[O-])o1)NNC(=O)c1ccc(F)cc1 | 40% |
| COCC1CCCN(C(=O)c2ccc3oc(C(C)C)nc3c2)C1 (configuration not stated) | 28.6% |
| COC(=O)c1cc(OCC(=O)NC2CCCc3ccccc32)cc(C(=O)OC)c1 (configuration not stated) | 1.41% |
| CC(=NCc1ccco1)C1=C(O)c2ccccc2C1=O | -27.5% |
| Clc1ccc(C[n+]2cc(-c3ccc(Cl)cc3)n3c2CCC3)cc1 | 31.8% |
| CCOC(=O)c1c(-c2cccc(C)c2)csc1NC(=O)c1c(-c2ccccc2)noc1C | 94.3% (active) |
| COC(=O)C1=C(Nc2ccc(OC)cc2)C=C(C)C(C(=O)OC)C1c1ccc(C)cc1 (configuration not stated) | 19.4% |
| CC(C)C[C@H](NC(=O)Nc1cccc(C(F)(F)F)c1)C(=O)O | 29.7% |
| CN(C)CCCn1c(=O)n(Cc2ccccc2)c(=O)c2c3c(sc21)CCCCC3 | 61.8% (active) |
| O=C1NC(c2ccccc2)Oc2ccccc21 (configuration not stated) | 12.9% |
| O=C(NCC1(N2CCCCC2)CCCCC1)c1ccc(NS(=O)(=O)c2ccc(F)cc2)cc1 | 8.39% |
| CN(C)S(=O)(=O)c1ccc(C(=O)NCCN=C2NS(=O)(=O)c3ccccc32)cc1 | 7.98% |
| CN(C)c1ccnc2sc3c(=O)n(Cc4ccccc4)cnc3c12 | 59.1% (active) |
| COc1ccc(N=Cc2c(O)[nH]c3ccccc23)cc1OC | 61.3% (active) |
| CCN(CC)CCC(c1cc(OC)c(OC)c(OC)c1)c1c(OC)cc(OC)c2c(-c3ccccc3)cc(=O)oc12 (configuration not stated) | 62.7% (active) |
